Test system: Pseudomonas aeruginosa PA14 wild type
Test: respiration area under curve with compound as sole nitrogen source, 24 h (OmniLog AUC (arbitrary units)); higher = more respiration / better utilisation as nitrogen source, active = 2000 or more
Procedure: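 Biolog Phenotype MicroArray plates PM6-PM8: each di/tripeptide is the sole nitrogen source (IF-0 medium with succinate/ferric citrate and dye mix A). Tetrazolium reduction was read in the OmniLog every 15 min for 24 h at 37°C and summarised as area under the respiration curve (arbitrary units). The paper counts values below 2000 as no respiration and above 8000 as solid respiration. Replicate datasets are averaged.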

| SMILES | respiration area under curve |
| --- | --- |
| CSCC[C@H](NC(=O)CN)C(=O)O (plate: PM6) | 327 (inactive) |
| NCC(=O)N1CCC[C@H]1C(=O)O (plate: PM6) | 9130 (active) |
| N[C@@H](CC(=O)O)C(=O)NCC(=O)O (plate: PM8) | 4290 (active) |
| C[C@@H](O)[C@H](N)C(=O)N1CCC[C@H]1C(=O)O (plate: PM7) | 13000 (active) |
| CC(C)C[C@@H](N)C(=O)NCC(=O)O (plate: PM8) | 0.4 (inactive) |
| CC(C)[C@H](NC(=O)[C@@H](N)CO)C(=O)O (plate: PM7) | 8700 (active) |
| O=C(O)[C@H](CO)NC(=O)[C@@H]1CCCN1 (plate: PM8) | 8750 (active) |
| C[C@@H](O)[C@H](N)C(=O)N[C@@H](CCCN=C(N)N)C(=O)O (plate: PM7) | 15400 (active) |
| CC(C)C[C@H](N)C(=O)N[C@@H](CO)C(=O)O (plate: PM7) | 13500 (active) |
| CC(C)C[C@H](NC(=O)[C@@H](N)CCCN=C(N)N)C(=O)O (plate: PM6) | 9430 (active) |
| CC(C)C[C@H](NC(=O)CN)C(=O)O (plate: PM6) | 1880 (inactive) |
| NC(N)=NCCC[C@H](NC(=O)[C@@H](N)CCCN=C(N)N)C(=O)O (plate: PM6) | 10100 (active) |
| NCC(=O)N[C@@H](CO)C(=O)O (plate: PM6) | 7870 (active) |
| CC(C)[C@H](N)C(=O)N[C@@H](CCC(N)=O)C(=O)O (plate: PM8) | 9290 (active) |
| N[C@@H](Cc1c[nH]c2ccccc12)C(=O)NCC(=O)O (plate: PM7) | 3340 (active) |
| C[C@H](NC(=O)CN)C(=O)O (plate: PM6) | 4610 (active) |
| CSCCC(NC(=O)C(N)CC(C)C)C(=O)O (stereo not given) (plate: PM6) | 3040 (active) |
| CC(C)[C@H](NC(=O)[C@@H](N)CCCN=C(N)N)C(=O)O (plate: PM6) | 8950 (active) |
| NCC(=O)N[C@H](CC(=O)O)C(=O)O (plate: PM8) | 0.2 (inactive) |
| N[C@@H](Cc1ccccc1)C(=O)NCC(=O)O (plate: PM7) | 7630 (active) |

| SMILES | respiration area under curve |
| --- | --- |
| CC(C)C[C@H](NC(=O)[C@@H](N)C(C)C)C(=O)O (plate: PM7) | 9770 (active) |
| NCC(=O)N[C@@H](CC(=O)O)C(=O)O (plate: PM8) | 5610 (active) |
| CC(C)C[C@H](NC(=O)[C@@H]1CCCN1)C(=O)O (plate: PM7) | 7810 (active) |
| C[C@H](N)C(=O)N[C@@H](C)C(=O)N[C@@H](C)C(=O)O (plate: PM8) | 10400 (active) |
| O=C(O)CC[C@H](NC(=O)[C@@H]1CCCN1)C(=O)O (plate: PM8) | 7660 (active) |
| CC(C)[C@H](N)C(=O)N[C@@H](CCC(=O)O)C(=O)O (plate: PM8) | 5380 (active) |
| CC[C@H](C)[C@H](NC(=O)CN)C(=O)O (plate: PM8) | 7100 (active) |
| CC(C)C[C@H](NC(=O)[C@@H](N)CC(=O)O)C(=O)O (plate: PM6) | 2690 (active) |
| C[C@@H](N)C(=O)NCC(=O)O (plate: PM8) | 6030 (active) |
| NC(=O)CC[C@H](NC(=O)[C@@H](N)CC(=O)O)C(=O)O (plate: PM8) | 9700 (active) |
| N[C@@H](CO)C(=O)NCC(=O)O (plate: PM7) | 8430 (active) |
| N[C@@H](Cc1ccccc1)C(=O)NCC(=O)NCC(=O)O (plate: PM8) | 8700 (active) |
| CC(C)[C@H](NC(=O)[C@@H](N)CC(N)=O)C(=O)O (plate: PM6) | 7030 (active) |
| CC(C)C[C@@H](N)C(=O)N[C@@H](Cc1ccc(O)cc1)C(=O)O (plate: PM8) | 36.8 (inactive) |
| CC(C)C[C@H](NC(=O)[C@@H](N)Cc1ccc(O)cc1)C(=O)O (plate: PM7) | 7880 (active) |
| CC(C)CC(N)C(=O)NC(Cc1c[nH]c2ccccc12)C(=O)O (stereo not given) (plate: PM7) | 8750 (active) |
| C[C@H](N)C(=O)N[C@@H](CCC(=O)O)C(=O)O (plate: PM6) | 7840 (active) |
| CC[C@H](C)[C@H](N)C(=O)N[C@@H](CCSC)C(=O)O (plate: PM6) | 1290 (inactive) |
| C[C@H](N)C(=O)NCC(=O)O (plate: PM6) | 8070 (active) |
| NC(Cc1c[nH]c2ccccc12)C(=O)NC(Cc1ccccc1)C(=O)O (stereo not given) (plate: PM7) | 547 (inactive) |
